The source of these data is PubChem BioAssay (Tox21).

Molecules are shown by their SMILES. Inconclusive results are not listed. A number with no mark means an inactive call. Activity calls are given as the source filed them. Unless noted, the call rests on the fitted dose curve; in most records, active means well fitted curve in the direction sought with a large enough effect in the repeat runs; inconclusive means weak or mixed curves; inactive means no such curve, though single readings can be large; an effect the other way counts as inactive or inconclusive.

Test [1] addresses Retinoic acid receptor RXR-alpha (Homo sapiens) (UniProt P19793). As to the kind of experiment: qHTS assay to identify small molecule agonists of the RXR signaling pathway (AID 1159527; calls by dose curve; further: nearly all actives have a fitted effect of over 35% in size). The procedure, abridged: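 Agonist-mode beta-lactamase reporter assay: HEK 293T RXR-alpha-UAS-bla cells treated 16 hr at 37 C with compounds, 9-cis retinoic acid as positive control. LiveBLAzer FRET substrate, 405 nm excitation, 460/530 nm emission.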

Test [2] can be described thus: qHTS assay to identify small molecule agonists of the RXR signaling pathway - cell viability counter screen (AID 1159529). Further: nearly all actives have a fitted effect of over 50% in size. The method, boiled down: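 CellTiter-Glo luminescence gave viability in the wells also read for beta-lactamase. Cells (RXR-alpha-UAS-bla HEK 293T, 2% charcoal-stripped FBS medium) had 5 hr plating, then 16 hr compound exposure at 37 C; tetraoctyl ammonium bromide served as positive control.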
On the technique in general: Quantitative high-throughput screening tests each substance at several concentrations.

Test [3] in a line: qHTS assay to identify small molecule antagonists of the retinoid acid receptor (RAR) signaling pathway - cell viability counter screen (AID 1159551). Further: nearly all actives have a fitted effect of over 35% in size. The procedure, abridged:
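Cells (C3RL4) are plated, incubated overnight, dosed with compound in DMSO, then given retinol at 1 uM final. After 6 h at 37 C, CellTiter-Glo is added and luminescence read following 30 min at room temperature.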

The nature of test [4]: qHTS assay to identify small molecule antagonists of the retinoic acid receptor (RAR) signaling pathway (AID 1159552; further: nearly all actives have a fitted effect of over 50% in size). The procedure, abridged: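 Luminescent RARE reporter read-out in C3RL4 cells: 6 hr co-treatment at 37 C of test compounds with retinol at 1 uM final. Cells plated overnight beforehand; luciferase reagent incubated 30 min at room temperature before reading.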

Test [5] in a line: qHTS assay to identify small molecule agonists of the retinoic acid receptor (RAR) signaling pathway (AID 1159553). Further: potency means the concentration at half of the fitted maximal effect. The conditions noted are these: C3RL4 RARE luciferase reporter, agonist, 6 h; activation: at 73.3 µM (top of the series). The method, boiled down:
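Seed C3RL4 reporter cells at 1,000 per well and incubate overnight at 37 C. Add compounds in DMSO, incubate 6 hr. Add luciferase reagent, wait 30 min at room temperature, read luminescence.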

The nature of test [6]: qHTS assay to identify small molecule agonists of the constitutive androstane receptor (CAR) signaling pathway - cell viability counter screen (AID 1224836). Further: nearly all actives have a fitted effect of over 45% in size. The method, boiled down: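 Cell viability multiplexed with the CAR agonist screen: CellTiter-Fluor fluorescence after 23 hr at 37 C. HepG2-CYP2B6-hCAR cells got compounds at 15 concentrations with PK11195 at 0.75 uM final.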

A short description of test [7]: qHTS assay to identify small molecule antagonists of the constitutive androstane receptor (CAR) signaling pathway - cell viability counter screen (AID 1224837). Further: nearly all actives have a fitted effect of over 45% in size. The procedure, abridged:
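Viability was measured with CellTiter-Fluor in a HepG2 line carrying stably transfected hCAR and a CYP2B6-2.2kb construct. Cells were exposed for 23 hr at 37 C to 15 compound concentrations with 50 nM CITCO as agonist.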

Test [8] addresses Nuclear receptor subfamily 1 group I member 3 (Homo sapiens) (UniProt Q14994). Put plainly: qHTS assay to identify small molecule antagonists of the constitutive androstane receptor (CAR) signaling pathway (AID 1224838).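 Further: HepG2 cells stably expressing hCAR with CYP2B6 luciferase reporter stimulated by CITCO; nearly all actives have a fitted effect of over 40% in size.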 The procedure, abridged: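 Antagonist mode used CITCO at a final 50 nM to activate CAR in human hepatoma HepG2 cells carrying stable hCAR and a 2.2 kb CYP2B6 promoter-luciferase construct. Compounds were tested at 15 concentrations over 24 h, with luminescence as the end point.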

Test [9] has the same target. As to the kind of experiment: qHTS assay to identify small molecule agonists of the constitutive androstane receptor (CAR) signaling pathway (AID 1224839). Further: nearly all actives have a fitted effect of over 15% in size. The procedure, abridged: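 Luminescent ONE-Glo read-out after 24 hr, 37 C exposure of double-stable HepG2-CYP2B6-hCAR reporter cells to a 15-point compound series, in the presence of 0.75 uM PK11195 (final).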
The nature of test [10]: qHTS assay to identify small molecule antagonists of the estrogen related receptor signaling pathway with the pleiotropic PPARgamma coactivator (PGC) from Tox21 10K library - cell viability counter screen (AID 1224840; active means well fitted cell-killing curve with a large enough effect in the repeat runs, not every such curve was filed as active; further: nearly all actives have a fitted effect of over 40% in size). The procedure, abridged: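 Multiplexed viability counter screen in the PGC/ERR cell line: cells treated with DMSO-dissolved compounds for 17.5 hours at 37 C, then viability measured as CellTiter-Fluor fluorescence.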

In test [11] the target is Thyrotropin receptor (Homo sapiens) (UniProt P16473). As to the kind of experiment: qHTS assay to identify small molecule agonists of the thyroid stimulating hormone receptor (TSHR) signaling pathway (AID 1224843; calls by dose curve; further: nearly all actives have a fitted effect of over 45% in size). The method, boiled down: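 A cell-based cAMP HTRF format was run in TSHR-transfected HEK293 cells, 800 per well. Treatment: 30 min, room temperature. Detection: 1 h with labelled cAMP and anti-cAMP cryptate. Concentration-response over 15 points, three replicates.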
Chain of Thyrotropin receptor (Homo sapiens) (P16473 whole entry, looked up): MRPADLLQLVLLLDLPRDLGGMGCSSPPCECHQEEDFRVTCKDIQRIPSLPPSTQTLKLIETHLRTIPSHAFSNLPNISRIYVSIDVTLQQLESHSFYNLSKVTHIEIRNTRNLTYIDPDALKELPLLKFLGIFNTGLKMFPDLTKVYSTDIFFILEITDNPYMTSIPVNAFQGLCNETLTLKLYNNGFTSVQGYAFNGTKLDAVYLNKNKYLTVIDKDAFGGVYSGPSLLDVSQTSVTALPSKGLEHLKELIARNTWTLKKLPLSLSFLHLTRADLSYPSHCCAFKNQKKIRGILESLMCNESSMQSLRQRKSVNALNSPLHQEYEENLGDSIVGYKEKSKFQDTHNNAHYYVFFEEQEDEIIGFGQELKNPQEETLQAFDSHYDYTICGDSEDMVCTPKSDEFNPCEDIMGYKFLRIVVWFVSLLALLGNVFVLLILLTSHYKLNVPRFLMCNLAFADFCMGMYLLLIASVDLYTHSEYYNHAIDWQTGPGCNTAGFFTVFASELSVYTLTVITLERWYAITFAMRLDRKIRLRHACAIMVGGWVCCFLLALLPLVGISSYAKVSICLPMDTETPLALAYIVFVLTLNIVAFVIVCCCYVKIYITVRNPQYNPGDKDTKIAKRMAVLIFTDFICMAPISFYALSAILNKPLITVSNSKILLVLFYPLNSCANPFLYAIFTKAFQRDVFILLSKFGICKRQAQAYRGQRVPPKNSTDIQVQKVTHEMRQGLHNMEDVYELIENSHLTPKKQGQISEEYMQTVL

The nature of test [12]: qHTS assay to identify small molecule agonists of the hypoxia (HIF-1) signaling pathway - cell viability counter screen (AID 1224844; calls by dose curve; further: nearly all actives have a fitted effect of over 50% in size). The method, boiled down:
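Cytotoxicity was measured in parallel with the HRE-driven beta-lactamase readout: after 17 hrs of compound exposure at 37C, HRE-bla ME-180 cells received CellTiter-Glo and luminescence was recorded 30 min later.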

Test [13] can be described thus: qHTS assay to identify small molecule agonists of H2AX (AID 1224845; active means well fitted activation curve with a large enough effect in the signal ratio in the repeat runs, not every such curve was filed as active; the % refers to the signal ratio). The procedure, abridged: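 Phospho-H2AX Ser139 measured by HTRF (ex 320 nm; em 665 and 620 nm) after 24 hr antibody incubation. Compounds, 15 concentrations, 0.76% DMSO, were applied to CHO-K1 cells for 3hr at 37C before lysis.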
Test [14] can be described thus: qHTS assay to identify small molecule agonists of the hypoxia (HIF-1) signaling pathway (AID 1224846; active means well fitted activation curve with a large enough effect in the signal ratio in the repeat runs, not every such curve was filed as active; the % refers to the signal ratio). The method, boiled down: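 Compounds from the Tox21 10K library, dissolved in DMSO, are tested for induction of a hypoxia response element–controlled beta-lactamase reporter in ME-180 cells. Exposure lasts 17 hrs at 37C after a 5 hr settling period, followed by CCF4-AM FRET substrate.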

Test [15] can be described thus: qHTS assay to identify small molecule agonists of H2AX - cell viability counter screen (AID 1224847; calls by dose curve;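 further: wild-type CHO-K1 cells; top concentration of the series differs between compounds; nearly all actives have a fitted effect of over 30% in size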). The method, boiled down:
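Counter-screen for viability: CellTiter-Glo ATP luminescence read after 3 h compound treatment (15-point titration, 0.76% DMSO final) of CHO-K1 cells at 37C, with 30 min room-temperature reagent incubation.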

The target of test [16] is Luciferin 4-monooxygenase (Photinus pyralis) (UniProt P08659). Put plainly: qHTS assay to identify small molecule inhibitors of firefly luciferase (AID 1224835). Further: nearly all actives have a fitted effect of over 25% in size. Further: potency means the concentration at half of the fitted maximal effect. The procedure, abridged:
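Inhibition of purified Photinus luciferase is measured by luminescence. Substrate levels (D-luciferin, ATP) sit at their KM values. Each compound is tested in a concentration series.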

A short description of test [17]: qHTS assay to identify small molecule antagonists of the estrogen related receptor signaling pathway with the pleiotropic PPARgamma coactivator (PGC) from Tox21 10K library (AID 1224841; call rule not given here; further: actives are mostly falling curves and most rising ones were filed inactive; nearly all actives have a fitted effect of over 50% in size). The procedure, abridged:
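Steps: plate 2,000 PGC/ERR cells per well; incubate 6 h at 37 C with 5% CO2; transfer compounds from DMSO stocks by pin tool; incubate 18 h at 37 C; add One-Glo; measure luminescence 30 min later.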

Test [18] in a line: qHTS assay to identify small molecule agonists of the estrogen related receptor signaling pathway with the pleiotropic PPARgamma coactivator (PGC) from Tox21 10K library (AID 1224842). Further: nearly all actives have a fitted effect of over 15% in size. The procedure, abridged: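 Luminescence from One-Glo (30 min, room temperature) measured after PGC/ERR cells had 18 h at 37 C with pinned compound (23 nL in DMSO). Cells had been seeded at 2,000 per well and pre-incubated 6 h.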

Test [19] in a line: qHTS assay to identify small molecule antagonists of the estrogen related receptor (ERR) signaling pathway from Tox21 library (AID 1224848). Further: nearly all actives have a fitted effect of over 50% in size. The procedure, abridged: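 ERR cell line, 2,000 cells/well. 6 h settle, then compound (DMSO) added; 18 h at 37 C; ONE-Glo luminescence after 30 min RT.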
Test [20] in a line: qHTS assay to identify small molecule antagonists of the estrogen related receptor (ERR) signaling pathway from Tox21 library - cell viability counter screen (AID 1224834). Further: nearly all actives have a fitted effect of over 30% in size. The procedure, abridged: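 ERR cells, 2,000/well; 6 h settle at 37 C/5% CO2; pin-tool compound transfer in DMSO; 17.5 h at 37 C; CellTiter-Fluor, 30 min; fluorescence intensity.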

Chain of Luciferin 4-monooxygenase (Photinus pyralis) (P08659 whole entry, looked up): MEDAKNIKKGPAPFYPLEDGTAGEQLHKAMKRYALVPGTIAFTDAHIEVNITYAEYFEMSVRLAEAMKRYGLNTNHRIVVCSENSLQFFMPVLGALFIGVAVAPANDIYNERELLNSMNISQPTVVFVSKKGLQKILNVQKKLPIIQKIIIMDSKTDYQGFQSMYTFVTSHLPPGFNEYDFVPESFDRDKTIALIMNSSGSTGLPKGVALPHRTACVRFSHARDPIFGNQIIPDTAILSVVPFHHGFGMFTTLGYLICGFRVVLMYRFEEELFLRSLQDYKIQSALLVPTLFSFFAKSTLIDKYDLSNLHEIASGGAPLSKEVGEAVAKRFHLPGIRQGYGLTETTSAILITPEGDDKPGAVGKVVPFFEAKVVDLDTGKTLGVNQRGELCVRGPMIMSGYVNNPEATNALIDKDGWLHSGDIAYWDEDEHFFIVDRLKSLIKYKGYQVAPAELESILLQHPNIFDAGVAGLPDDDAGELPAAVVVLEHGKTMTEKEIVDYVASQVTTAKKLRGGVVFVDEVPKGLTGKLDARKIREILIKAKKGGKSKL
Chain of Nuclear receptor subfamily 1 group I member 3 (Homo sapiens) (Q14994 whole entry, looked up): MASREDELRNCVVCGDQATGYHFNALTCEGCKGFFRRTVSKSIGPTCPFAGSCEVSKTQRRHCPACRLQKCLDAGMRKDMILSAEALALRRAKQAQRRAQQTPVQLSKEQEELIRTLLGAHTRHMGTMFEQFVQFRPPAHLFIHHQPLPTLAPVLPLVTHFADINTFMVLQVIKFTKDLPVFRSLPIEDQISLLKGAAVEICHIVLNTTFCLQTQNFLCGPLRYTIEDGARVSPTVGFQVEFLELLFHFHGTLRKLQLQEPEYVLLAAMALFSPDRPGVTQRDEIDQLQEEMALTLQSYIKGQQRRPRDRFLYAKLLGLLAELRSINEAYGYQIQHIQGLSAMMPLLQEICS
Chain of Retinoic acid receptor RXR-alpha (Homo sapiens) (P19793 whole entry, looked up): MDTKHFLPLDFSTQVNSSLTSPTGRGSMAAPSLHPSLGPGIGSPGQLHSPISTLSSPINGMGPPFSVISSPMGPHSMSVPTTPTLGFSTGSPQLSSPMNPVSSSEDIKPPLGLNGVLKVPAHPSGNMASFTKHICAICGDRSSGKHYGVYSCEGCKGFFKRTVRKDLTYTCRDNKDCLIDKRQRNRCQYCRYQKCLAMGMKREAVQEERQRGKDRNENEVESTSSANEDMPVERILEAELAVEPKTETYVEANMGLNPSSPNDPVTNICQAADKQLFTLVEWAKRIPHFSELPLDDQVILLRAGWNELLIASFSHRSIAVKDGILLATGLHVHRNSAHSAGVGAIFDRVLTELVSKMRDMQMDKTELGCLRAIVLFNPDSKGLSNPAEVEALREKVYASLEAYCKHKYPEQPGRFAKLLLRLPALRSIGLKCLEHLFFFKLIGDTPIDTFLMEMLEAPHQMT

As for `O=S(=O)(O)SSS(=O)(=O)O`, the Potency entry in test [1], in test [4], in [5], in test [7], in test [8] and in [9] was “inactive” each time. The Potency entry in test [15] is “inactive”. Also, the result in test [2], in test [3], in test [6], in [10], in test [11] and in [12] was inactive. Moreover, the compound was called inactive in test [13] and in test [14].
As to `CC(C)COC(=O)/C=C/c1ccccc1`, the Potency entry in test [1], in test [4], in test [7], in [8], in test [17] and in test [19] was “inactive” in each case. For the same compound, the outcome in test [2], in test [3], in test [6], in test [10], in test [18] and in [12] was inactive. Also, the result in test [13] and in test [14] was inactive. Further, the Potency in test [5] is 30.6 µM (active); in test [16], 7.1 µM (active).
As for `COc1cccc2sc(N)nc12`, the Potency entry in test [1], in test [4], in [5], in [16], in test [7] and in [8] was “inactive” throughout. The Potency entry in [17], in test [15] and in [19] was “inactive” throughout. Moreover, the outcome in test [2], in test [3], in test [6], in test [10], in test [18] and in test [11] was inactive. The outcome in test [12], in [13] and in test [14] was inactive.
In the case of `O=C1NC2NC(=O)NC2N1` (centres undefined), the Potency result in test [1], in [4], in [5], in test [20], in test [7] and in test [15] was “inactive” each time. In addition, the outcome in test [2], in [3], in [10], in test [11], in test [12] and in [13] was inactive. Besides, the outcome in test [14] was inactive.
In the case of `C=CCOCC(CO)(COCC=C)COCC=C`, the Potency result in [1], in test [5], in test [20], in test [16], in test [7] and in test [8] was “inactive” in each case. In addition, the Potency result in test [17], in [15] and in [19] was “inactive” in each case. Also, the result in test [2], in [3], in test [6], in test [10], in test [18] and in test [11] was inactive. The result in test [12], in test [13] and in [14] was inactive.
In the case of `CC(C)SCc1ccco1`, the Potency result in [1], in test [4], in test [5], in test [20], in test [7] and in test [15] was “inactive” each time. The Potency result in test [19] is “inactive”. Further, the result in test [2], in [3], in test [10], in test [18], in test [12] and in [13] was inactive. In addition, in test [14], the outcome was inactive.
